Source: PubChem BioAssay (NCATS)
Records with an inconclusive call do not appear. Activity calls are given as the source filed them. Unless noted, calls come from the whole dose curve; as a rule, active = well fitted curve in either direction with a large enough effect (not every such curve was filed as active); inconclusive = small, poorly fitted or top-dose-only effect, or another doubt; inactive = flat fitted curve, though single readings scatter.

What was measured:
[1] = target: Lysosomal acid glucosylceramidase (Homo sapiens) (UniProt P04062); test: Glucocerebrosidase-p2 (AID 348; in the data active = potency below about 10 µM; note: potency is the fitted concentration of half-maximal effect); conditions: purified GBA, blue fluorogenic substrate, 40 min
Sequence of Lysosomal acid glucosylceramidase (Homo sapiens) (P04062 whole entry, looked up): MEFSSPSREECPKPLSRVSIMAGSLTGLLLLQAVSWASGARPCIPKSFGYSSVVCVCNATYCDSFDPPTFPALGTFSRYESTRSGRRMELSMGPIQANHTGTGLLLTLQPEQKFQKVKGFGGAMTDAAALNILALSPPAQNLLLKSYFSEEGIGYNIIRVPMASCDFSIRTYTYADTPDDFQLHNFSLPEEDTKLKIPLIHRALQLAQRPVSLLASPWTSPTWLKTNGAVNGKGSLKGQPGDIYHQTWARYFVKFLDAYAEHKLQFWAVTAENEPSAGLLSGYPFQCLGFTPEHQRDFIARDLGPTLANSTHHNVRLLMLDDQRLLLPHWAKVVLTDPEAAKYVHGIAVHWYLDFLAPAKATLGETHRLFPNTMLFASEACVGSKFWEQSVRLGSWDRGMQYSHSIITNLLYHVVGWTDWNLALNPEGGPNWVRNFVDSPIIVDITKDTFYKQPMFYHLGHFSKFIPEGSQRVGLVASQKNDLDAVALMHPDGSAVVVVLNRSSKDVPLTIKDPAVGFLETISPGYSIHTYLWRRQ
Outline: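 Compounds titrated from 0.6 nM upwards against 0.2 nM enzyme in pH 5.9 citric acid/KH2PO4, taurocholate, tween-20; blue fluorogenic substrate 80 uM, 40 min room temperature, stopped and read Ex 365/Em 440 for AC50.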

[2] = AP1 Signaling Pathway (AID 357); conditions: ME-180 AP-1-bla reporter, EGF-induced, beta-lactamase ratio, 5 h; at 7.69 µM (top of the series) unless noted; note: % is set by controls: 0 for no effect and ±100 for the full control effect
Outline: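 ME-180 cells with beta-lactamase reporter under AP-1 response element, stimulated with EC50 EGF; compounds tested in titration series, 5 h at 37 °C. CCF4 substrate added 2.5 h at room temperature; 460/530 nm emission ratio gave %activity and AC50.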

[3] = Stat Signaling Pathway (AID 446); conditions: ME-180 SIE beta-lactamase reporter, IL-6 stimulated, 5 h; at 7.69 µM (top of the series) unless noted;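 note: ME-180 cervical cancer cells given 40 pM IL-6 alongside compound; SIE-controlled beta-lactamase reporter measured as 460/530 nm FRET emission ratio; % is set by controls: 0 for no effect and ±100 for the full control effect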
Outline: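 ME-180 SIE-bla cells; overnight plating; cpd + IL-6 40 pM, 5 h, 37 C; LiveBLAzer 2.5 h RT; 460/530 nm emission ratio. Normalized to 300 pM IL-6 and 125 nM JAK inhibitor controls.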

[4] = target: Glucocorticoid receptor (Homo sapiens) (UniProt P04150); test: GR-EFC Redistribution (AID 451; calls by dose curve; note: potency is the fitted concentration of half-maximal effect); conditions: CHO-K1 GR-EFC translocation, beta-gal luminescence, 2 h
Sequence of Glucocorticoid receptor (Homo sapiens) (P04150 whole entry, looked up, the tested form may be a part): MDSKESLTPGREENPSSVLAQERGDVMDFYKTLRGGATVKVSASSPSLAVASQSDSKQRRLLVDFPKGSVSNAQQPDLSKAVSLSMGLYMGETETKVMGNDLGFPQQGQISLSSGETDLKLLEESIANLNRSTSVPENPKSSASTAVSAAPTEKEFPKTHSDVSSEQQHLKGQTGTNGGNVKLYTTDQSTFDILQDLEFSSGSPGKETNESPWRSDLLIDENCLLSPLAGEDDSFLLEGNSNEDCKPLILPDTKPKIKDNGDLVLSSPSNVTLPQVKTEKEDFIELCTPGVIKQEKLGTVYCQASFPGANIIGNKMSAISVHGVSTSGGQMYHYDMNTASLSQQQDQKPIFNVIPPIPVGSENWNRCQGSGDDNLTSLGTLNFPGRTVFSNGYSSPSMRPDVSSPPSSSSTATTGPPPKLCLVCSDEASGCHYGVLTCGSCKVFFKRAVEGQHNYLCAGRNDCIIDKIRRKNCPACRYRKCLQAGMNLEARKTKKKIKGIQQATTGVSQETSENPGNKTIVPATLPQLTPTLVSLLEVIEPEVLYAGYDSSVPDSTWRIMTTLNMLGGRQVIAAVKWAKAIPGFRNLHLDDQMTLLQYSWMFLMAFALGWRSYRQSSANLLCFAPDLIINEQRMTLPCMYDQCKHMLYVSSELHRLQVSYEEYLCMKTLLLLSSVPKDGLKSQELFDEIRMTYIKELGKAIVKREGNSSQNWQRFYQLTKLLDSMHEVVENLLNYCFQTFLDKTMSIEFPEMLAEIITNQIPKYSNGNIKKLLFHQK
Outline: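 CHO-K1 cells expressing nuclear EA and GR-ED fragments of b-gal; compounds titrated up to 46 uM final, 2 h at 37 C. GR nuclear translocation read as complemented b-gal luminescence after 1 h RT detection.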

[5] = target: Mitogen-activated protein kinase 10 (Mus musculus) (UniProt Q61831); test: JNK3 AlphaScreen Assay (AID 530); conditions: JNK3 lysate, c-Jun phosphorylation; series mostly up to 57.1 µM;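 note: kinase came from lysate of stimulated human HepG2 cells; signal reports phosphorylation of biotinylated GST-cJun 1-79 at Ser73 with 10 µM ATP; % is set by controls: 0 for no effect and ±100 for the full control effect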
Outline: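 Pre-activated (IL-1β/TNFα) JNK3 in HepG2 lysates phosphorylates biotin-GST-cJun(1-79), 10 uM ATP; anti-phospho-cJun(Ser73) AlphaScreen read at room temperature, pH 7.6 Tris buffer. Compounds pre-incubated 15 min as titrations.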

[6] = target: 3',5'-cyclic-AMP phosphodiesterase 4B (Homo sapiens) (UniProt Q07343); test: qHTS Assay for Inhibitors of PDE-IV (AID 607; active = well fitted activation curve with a large enough effect in the main read-out, with a control signal flat, not every such curve was filed as active; note: % of control where 0% means no effect); conditions: HEK293 ACTOne CNG channel cells, membrane potential fluorescence; series mostly up to 22.9 µM
Sequence of 3',5'-cyclic-AMP phosphodiesterase 4B (Homo sapiens) (Q07343 whole entry, looked up): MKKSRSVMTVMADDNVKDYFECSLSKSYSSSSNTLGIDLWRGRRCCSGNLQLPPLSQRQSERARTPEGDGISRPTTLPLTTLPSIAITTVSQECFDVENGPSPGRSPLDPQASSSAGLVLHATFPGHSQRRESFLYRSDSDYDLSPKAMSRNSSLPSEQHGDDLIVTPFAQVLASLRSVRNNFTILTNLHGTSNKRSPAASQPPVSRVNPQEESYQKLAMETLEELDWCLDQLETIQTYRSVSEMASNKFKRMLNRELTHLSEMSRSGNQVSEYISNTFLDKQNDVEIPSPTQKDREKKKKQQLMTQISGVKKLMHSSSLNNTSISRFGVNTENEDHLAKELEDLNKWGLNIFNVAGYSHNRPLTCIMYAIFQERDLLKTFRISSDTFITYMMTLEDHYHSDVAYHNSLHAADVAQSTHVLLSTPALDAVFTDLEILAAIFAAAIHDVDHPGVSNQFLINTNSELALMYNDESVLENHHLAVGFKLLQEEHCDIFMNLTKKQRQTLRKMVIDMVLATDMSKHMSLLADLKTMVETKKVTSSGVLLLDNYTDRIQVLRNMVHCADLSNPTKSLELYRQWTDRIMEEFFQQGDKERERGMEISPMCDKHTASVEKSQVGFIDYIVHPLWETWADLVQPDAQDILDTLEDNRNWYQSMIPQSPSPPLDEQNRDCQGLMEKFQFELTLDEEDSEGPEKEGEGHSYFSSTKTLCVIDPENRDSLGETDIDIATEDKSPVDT
Outline: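 ACTOne HEK293 cells carry a modified cAMP-gated CNG channel and express endogenous PDE4; plated 1000 cells/well, compounds up to 22.9 uM final. Membrane-potential dye fluorescence (ex 535/em 590) was read; parental cells received 10 uM forskolin + 100 uM RO 20-1724.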

[7] = qHTS Assay for Lipid Storage Modulators (AID 1519; calls by dose curve); conditions: Drosophila S3 cells, BODIPY lipid droplet/cell ratio, laser cytometry, cells loaded with oleic acid; for activity change, negative = inhibition: at 57.5 µM (top of the series)
Outline: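 Cells seeded at 5,000 per well were treated with compounds over a concentration series and loaded with oleic acid (400 uM, as added). Lipid droplet fluorescence (488 nm excitation, 500-530 nm channel) was read by laser-scanning cytometry and normalized to 20 uM Triacsin C.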

[8] = target: Cytochrome P450 1A2 (Homo sapiens) (UniProt P05177); test: p450-cyp1a2 (AID 410; calls by dose curve; note: potency is the fitted concentration of half-maximal effect); conditions: recombinant CYP1A2, luciferin-ME demethylation, luminescence; series mostly up to 57 µM
Sequence of Cytochrome P450 1A2 (Homo sapiens) (P05177 whole entry, looked up): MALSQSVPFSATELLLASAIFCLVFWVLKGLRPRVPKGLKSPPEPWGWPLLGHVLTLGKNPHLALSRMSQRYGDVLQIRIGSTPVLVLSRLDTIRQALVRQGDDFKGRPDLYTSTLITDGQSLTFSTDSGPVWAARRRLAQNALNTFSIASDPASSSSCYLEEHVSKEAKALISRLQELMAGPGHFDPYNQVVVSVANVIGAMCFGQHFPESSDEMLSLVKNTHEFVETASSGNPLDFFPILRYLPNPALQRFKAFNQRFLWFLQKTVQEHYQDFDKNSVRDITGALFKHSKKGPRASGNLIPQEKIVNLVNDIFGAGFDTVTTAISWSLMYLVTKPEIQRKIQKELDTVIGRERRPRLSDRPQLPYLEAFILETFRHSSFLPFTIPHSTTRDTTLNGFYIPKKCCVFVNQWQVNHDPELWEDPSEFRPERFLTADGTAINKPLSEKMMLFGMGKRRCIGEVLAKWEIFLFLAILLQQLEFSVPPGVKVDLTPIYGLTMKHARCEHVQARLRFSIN
Outline: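 20nM CYP1A2 with 100uM Luciferin-ME (at Km) in 100mM KPO4; compound preincubated 10 min, NADPH regeneration added, 60 min at room temperature. Luciferin quantified by luminescence after detection reagent; normalized to 57 uM furafylline.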

[9] = NFAT Signaling Pathway (AID 444); conditions: Jurkat NFAT-bla M1, carbachol, beta-lactamase ratio, 5 h; at 7.69 µM (top of the series) unless noted;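 note: carbachol stimulus at about its EC50 of 1 µM final; % is set by controls: 0 for no effect and ±100 for the full control effect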
Outline: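 Jurkat cells with NFAT-driven β-lactamase reporter and co-expressed M1 receptor, stimulated with carbachol (final 1 uM, ~EC50), compound titration, 5 h at 37 °C. CCF4 loaded 1 h at RT; 460/530 nm ratio gave %activity and AC50.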

[10] = target: Glucocorticoid receptor (Homo sapiens) (UniProt P04150); test: GR-GFP Redistribution (AID 450;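 active = compounds whose dose series gives a full or clear partial fitted curve of increased nuclear translocation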; note: potency is the fitted concentration of half-maximal effect); conditions: U2OS GR-GFP nuclear translocation, laser cytometry, 2 h
[11] = target: Cytochrome P450 3A4 (Homo sapiens) (UniProt P08684); test: qHTS Assay for Activators of Cytochrome P450 3A4 (AID 885; active = well fitted curve in the direction sought with a large enough effect; an effect the other way counts as inactive or inconclusive; note: nearly all actives have a fitted effect of over 65% in size); conditions: recombinant CYP3A4, Luciferin-PPXE luminescence, 60 min; series mostly up to 57.1 µM
Sequence of Cytochrome P450 3A4 (Homo sapiens) (P08684 whole entry, looked up): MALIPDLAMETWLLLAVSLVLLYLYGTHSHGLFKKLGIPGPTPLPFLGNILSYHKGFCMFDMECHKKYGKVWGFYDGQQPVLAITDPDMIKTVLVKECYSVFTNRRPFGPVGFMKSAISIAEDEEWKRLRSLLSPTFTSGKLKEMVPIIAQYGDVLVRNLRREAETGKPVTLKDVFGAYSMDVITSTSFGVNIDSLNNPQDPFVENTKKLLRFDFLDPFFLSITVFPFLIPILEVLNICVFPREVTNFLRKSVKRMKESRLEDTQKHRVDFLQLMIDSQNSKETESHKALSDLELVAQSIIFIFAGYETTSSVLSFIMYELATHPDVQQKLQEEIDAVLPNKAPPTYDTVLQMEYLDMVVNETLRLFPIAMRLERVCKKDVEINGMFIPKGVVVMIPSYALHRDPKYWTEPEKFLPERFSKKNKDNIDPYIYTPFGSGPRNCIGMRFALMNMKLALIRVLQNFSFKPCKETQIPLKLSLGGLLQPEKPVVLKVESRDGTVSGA
Outline: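 20nM CYP3A4 + 25uM Luciferin-PPXE (=KM), 200mM KPO4; cpd 10 min RT; NADPH regen, 60 min RT; stop w/ detection buffer, 20 min; luminescence. Normalized to 57 uM ketoconazole.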

[12] = Confirmation and Secondary Assay for Modulators of Hemoglobin Beta Chain Splicing at IVS2 705 locus (AID 930; active = well fitted curve in the direction sought with a large enough effect; an effect the other way counts as inactive or inconclusive;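 note: HeLa cells stably expressing the EGFP-705 splicing reporter; GFP fluorescence per well restored by corrected splicing of the IVS2-705 intron in EGFP; % of control where 0% means no effect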); conditions: HeLa EGFP-705 splicing reporter, GFP fluorescence, 48 h; series mostly up to 38.3 µM
Outline: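 HeLa cells stably carrying EGFP interrupted by mutant beta-globin intron 2 (IVS2-705) treated 2 days at 37C with compound; 500 nM antisense PNA as control. Correct splicing read as total peak GFP intensity per well by laser-scanning cytometry.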

[13] = target: Ubiquitin carboxyl-terminal hydrolase 1 (Homo sapiens) (UniProt O94782); test: Inhibitors of USP1/UAF1: Pilot qHTS (AID 504865; active = well fitted curve in the direction sought with a large enough effect; an effect the other way counts as inactive or inconclusive;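 note: rhodamine fluorescence freed from ubiquitin-rhodamine substrate followed over time; top concentration of the series differs between compounds; % is set by controls: 0 for no effect and ±100 for the full control effect; nearly all actives have a fitted effect of over 35% in size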); conditions: purified USP1/UAF1, Ub-rhodamine cleavage fluorescence; series mostly up to 54.9 µM
Sequence of Ubiquitin carboxyl-terminal hydrolase 1 (Homo sapiens) (O94782 whole entry, looked up): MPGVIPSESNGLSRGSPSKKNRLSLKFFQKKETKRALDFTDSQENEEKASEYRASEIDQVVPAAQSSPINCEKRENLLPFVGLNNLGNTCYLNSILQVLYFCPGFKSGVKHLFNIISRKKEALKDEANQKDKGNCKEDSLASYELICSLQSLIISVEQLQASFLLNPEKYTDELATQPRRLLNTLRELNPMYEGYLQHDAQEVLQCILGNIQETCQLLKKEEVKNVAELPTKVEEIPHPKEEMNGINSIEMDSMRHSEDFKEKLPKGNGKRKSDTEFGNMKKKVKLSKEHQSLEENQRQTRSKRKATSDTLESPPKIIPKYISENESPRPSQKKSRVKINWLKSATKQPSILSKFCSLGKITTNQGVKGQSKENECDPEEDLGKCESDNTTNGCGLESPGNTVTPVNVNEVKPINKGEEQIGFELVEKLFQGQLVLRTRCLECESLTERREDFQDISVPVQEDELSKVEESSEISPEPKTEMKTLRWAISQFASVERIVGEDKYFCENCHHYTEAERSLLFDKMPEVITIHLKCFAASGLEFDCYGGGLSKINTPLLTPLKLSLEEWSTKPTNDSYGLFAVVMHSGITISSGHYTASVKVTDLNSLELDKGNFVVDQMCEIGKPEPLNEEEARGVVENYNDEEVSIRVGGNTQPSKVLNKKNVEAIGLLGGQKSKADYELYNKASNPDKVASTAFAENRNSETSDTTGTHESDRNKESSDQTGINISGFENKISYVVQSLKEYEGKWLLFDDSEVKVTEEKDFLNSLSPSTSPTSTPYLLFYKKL
Outline: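 USP1/UAF1 complex at 1 nM preincubated 15 min at room temperature with compound, then Ub-Rho substrate added at 150 nM final. Fluorescence (480/540 nm) read kinetically in 50 mM HEPES pH 7.8, 0.5 mM EDTA, 1 mM TCEP, 0.1 mg/ml BSA, 0.01% Tween-20.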

[14] = measured here: cell count channel max response
[15] = measured here: lipid channel max response

N#Cc1ccc(CN2CCC3(CCNCC3)CC2)cc1
14.9%: max response [7, 15]
inactive: Potency [1] > 11.4 µM | activity change, negative = inhibition [2] 1.45% | activity, negative = inhibition [3] 2.48% | Potency [4] > 46 µM | Potency [5] | Potency [6] | activity change, negative = inhibition [7] 1.87%
9.11%: max response [7, 14]

COCCNc1ncnc2ccc(-c3ccccc3CN(C)C)cc12
25.7%: max response [7, 15]
inactive: Potency [1] > 11.4 µM | activity change, negative = inhibition [9] -6.98% | activity, negative = inhibition [3] 4.88% | Potency [10] > 46 µM | Potency [4] > 46 µM | Potency [5] | Potency [6] | Potency [11] | outcome [12] | activity change, negative = inhibition [7] 12.3% | Potency [13]
active: Potency [8] 25.1 µM
13.6%: max response [7, 14]

N#Cc1ccc(CN2CCCC3(CCNCC3)C2)cc1
inactive: Potency [1] > 11.4 µM | activity change, negative = inhibition [2] 6.69% | activity change, negative = inhibition [9] -22.5% | activity, negative = inhibition [3] -0.579% | Potency [4] > 46 µM | Potency [5] | Potency [6] | activity change, negative = inhibition [7] 1.45%
18.2%: max response [7, 15]
12.8%: max response [7, 14]

O=C(Nc1ccccc1)N1CCCC2(CCNCC2)C1
25%: max response [7, 15]
18%: max response [7, 14]
inactive: Potency [1] > 11.4 µM | activity change, negative = inhibition [2] -6.92% | activity change, negative = inhibition [9] 6.49% | activity, negative = inhibition [3] 4.83% | Potency [4] > 46 µM | Potency [5] | Potency [6] | Potency [11] | activity change, negative = inhibition [7] 3.78%
